The values below come from the supplement of paper PMC12636033.

± gives the standard deviation of the averaged measurements. Whole data set: some 33,000 sequences, median “E-score (rank enrichment, -0.5 to 0.5)” near -0.0043, cut for the highest 2% near 0.24. The list comes from a sample in which the highest values are over-represented; it also holds similar and randomly drawn sequences.

This assay concerns 2Sp-muMax20 (muMax20 with two 2,6-bis(methyl)pyridine Cys staples). The assay can be described thus: PBM 8-mer E-score (E-score (rank enrichment, -0.5 to 0.5)); higher = stronger preferential binding. The procedure:
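Protein binding microarray (universal PBM chip covering all 10-mers in fixed probe flanks) with chemically synthesized human Max(13-93) bHLH-LZ analogs (not full-length Max) bearing noncanonical residues (hArg, Tha, Aib, Nle at 65) and aromatic Cys staples. Read-out per 8-mer (and its reverse complement): E-score (rank-based enrichment, -0.5 to 0.5) and Z-score of median probe intensity.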
For TACAATAA, the “PBM 8-mer E-score” value worked out at 0.321 ± 0.051.
The value for GCGTGTTA was 0.103 ± 0.02; that for AGGCGAAA was -0.0363 ± 0.041; that for CAAGGCCG was -0.065 ± 0.016.
As for AAGCTGAC, the “PBM 8-mer E-score” value worked out at -0.0135 ± 0.013.
On to TCAACCGA, for which the “PBM 8-mer E-score” value was determined as -0.0249 ± 0.02.
For the sequence GATGCGTA, the “PBM 8-mer E-score” value turned out to be 0.12 ± 0.027.
ATCTCTGA: the “PBM 8-mer E-score” value is -0.0124 ± 0.14.
Regarding TGTACACA, the “PBM 8-mer E-score” value was 0.283 ± 0.012.
For AATGAATC, the “PBM 8-mer E-score” value turned out to be -0.0131 ± 0.0047.
TTACTGAA: the “PBM 8-mer E-score” value amounted to 0.0517 ± 0.035.
For the sequence TCATAGCA, the “PBM 8-mer E-score” value was 0.159 ± 0.02.
Turning to CGGTGGAA, the “PBM 8-mer E-score” value is -0.19 ± 0.09.
Turning to CTAGGGGA, the “PBM 8-mer E-score” value is 0.0989 ± 0.024.
With GCTCCGAC the figure was -0.215 ± 0.035; with AATACTTA, 0.05682 ± 0.00026; with GCGCGCAC, 0.203 ± 0.035.
With CCACACAA the figure was 0.0212 ± 0.012.
Take AATCACAG: the “PBM 8-mer E-score” value is -0.0564 ± 0.011.
Turning to CTACAAAA, the “PBM 8-mer E-score” value came to 0.0122 ± 0.043.
As to TACACTCA, the “PBM 8-mer E-score” value turned out to be 0.0543 ± 0.059.
With AGTTCCAA the figure was -0.0402 ± 0.057; with AATTGTGT, 0.124 ± 0.015; with GACAGATC, 0.0282 ± 0.0066.
The value for CAACGTGG was 0.0662 ± 0.077; that for GCAGACGC was -0.0631 ± 0.015; that for CTGGTAGC was -0.131 ± 0.011.
For TTATTAAA, the “PBM 8-mer E-score” value was 0.166 ± 0.054.
In the case of CTTTTCAC, the “PBM 8-mer E-score” value was 0.287 ± 0.021.
Turning to GGATATTA, the “PBM 8-mer E-score” value was determined as 0.161 ± 0.084.
With CATGCTCG, the “PBM 8-mer E-score” value came out at 0.116 ± 0.052.
For the sequence CGCGGTCA, the “PBM 8-mer E-score” value was -0.174 ± 0.092.
In the case of AGGGCGGC, the “PBM 8-mer E-score” value amounted to -0.0202 ± 0.17.
As to ATGCGTTA, the “PBM 8-mer E-score” value was 0.243 ± 0.018.
Consider ATCATGTC, for which the “PBM 8-mer E-score” value was 0.25 ± 0.02.
With ACGCCTTC the figure was -0.0956 ± 0.053; with TCGTGTCA, -0.0282 ± 0.02; with CTACCCAA, 0.0921 ± 0.061.
Take CAAGCCAC: the “PBM 8-mer E-score” value is -0.143 ± 0.044.
With ATTCTACA the figure was 0.253 ± 0.021.
Take AGGACTCA: the “PBM 8-mer E-score” value is 0.0578 ± 0.11.
GAAGCCCC: the “PBM 8-mer E-score” value is -0.0537 ± 0.047.
For the sequence AAAATGGG, the “PBM 8-mer E-score” value stood at -0.206 ± 0.0038.
With AAGCTGAA the figure was 0.104 ± 0.047; with CATATATA, 0.277 ± 0.012.
The value for TAGGATCA was -0.0923 ± 0.052.
The value for CGCGCGTC was 0.28 ± 0.0065; that for ACCGTGGC was -0.207 ± 0.036; that for ATGCATGG was 0.13 ± 0.055.
On to CAATATGC, for which the “PBM 8-mer E-score” value amounted to 0.128 ± 0.021.
Regarding CTGGGATA, the “PBM 8-mer E-score” value is -0.0899 ± 0.077.
With CGAATCAA, the “PBM 8-mer E-score” value came to 0.241 ± 0.054.
The value for CTAAAAGC was -0.0267 ± 0.036; that for AGACAATC was 0.0678 ± 0.067; that for ACAGTGGC was -0.0719 ± 0.054.
As for CCCGTGGC, the “PBM 8-mer E-score” value is -0.328 ± 0.013.
Turning to CAAATGGC, the “PBM 8-mer E-score” value was -0.0435 ± 0.002.
Consider AAATAGGT, for which the “PBM 8-mer E-score” value came out at 0.241 ± 0.0095.
Take AATACAAA: the “PBM 8-mer E-score” value was determined as 0.28 ± 0.018.
CACGTGCC: the “PBM 8-mer E-score” value was determined as 0.405 ± 0.0045.
The value for GGCCCAAA was -0.117 ± 0.027.
For GGACGTGA, the “PBM 8-mer E-score” value was -0.181 ± 0.05.
Take CCTAATTA: the “PBM 8-mer E-score” value amounted to 0.0904 ± 0.21.
The value for CATACCTA was 0.0465 ± 0.0019.
The value for CCGCCCCA was 0.344 ± 0.054; that for GTATAAAA was 0.278 ± 0.035.
In the case of GATCGATA, the “PBM 8-mer E-score” value was determined as 0.0711 ± 0.063.
Take AAAACATG: the “PBM 8-mer E-score” value was 0.24 ± 0.078.
With TCTTCGCA, the “PBM 8-mer E-score” value was 0.0987 ± 0.026.
As for ATAACGTG, the “PBM 8-mer E-score” value was determined as 0.293 ± 0.018.
As to ATTAACGA, the “PBM 8-mer E-score” value was 0.0547 ± 0.19.
With GAAAGGCC the figure was -0.146 ± 0.053.
With ATATCAGG the figure was 0.239 ± 0.032; with AATGTGGG, 0.246 ± 0.00061; with ACTAGCAC, 0.0515 ± 0.15.
The value for CATTCGCA was 0.0276 ± 0.0019.
In the case of TCCCGCCA, the “PBM 8-mer E-score” value was -0.0738 ± 0.002.
The value for CCCCTCCG was -0.0068 ± 0.12; that for ATATTAAC was 0.182 ± 0.0085.
As for ACCCACCC, the “PBM 8-mer E-score” value was determined as 0.424 ± 0.043.
Turning to AATAATTC, the “PBM 8-mer E-score” value turned out to be 0.189 ± 0.046.
Take AGTATAAA: the “PBM 8-mer E-score” value turned out to be 0.186 ± 0.048.
With ATAGACTC, the “PBM 8-mer E-score” value stood at 0.154 ± 0.021.
Take GCTTATTA: the “PBM 8-mer E-score” value is 0.172 ± 0.037.
With CACATCTA, the “PBM 8-mer E-score” value stood at 0.258 ± 0.014.
In the case of AATACGCT, the “PBM 8-mer E-score” value is 0.217 ± 0.0037.
Turning to AGCCTAAT, the “PBM 8-mer E-score” value was 0.0715 ± 0.12.
Turning to GCTGTTCA, the “PBM 8-mer E-score” value amounted to 0.0277 ± 0.084.
Turning to ACTGCTTC, the “PBM 8-mer E-score” value is -0.0855 ± 0.012.
For the sequence GGGATAAA, the “PBM 8-mer E-score” value worked out at 0.0538 ± 0.03.
ACCTTTGG: the “PBM 8-mer E-score” value is -0.277 ± 0.058.
In the case of GATAAACC, the “PBM 8-mer E-score” value was -0.167 ± 0.039.
For GGCGCACC, the “PBM 8-mer E-score” value was -0.281 ± 0.032.
As for ATTAAATA, the “PBM 8-mer E-score” value was found to be 0.0773 ± 0.0041.
On to ACTTAGCC, for which the “PBM 8-mer E-score” value was -0.0201 ± 0.091.
AGCATTAA: the “PBM 8-mer E-score” value amounted to 0.209 ± 0.0096.
The value for CTTTCCGA was -0.294 ± 0.038.
As for AGATAGCA, the “PBM 8-mer E-score” value was 0.137 ± 0.011.
As to CTATATGC, the “PBM 8-mer E-score” value was 0.159 ± 0.037.
With GGCGGGAA the figure was 0.0758 ± 0.012; with ACCGGTCG, -0.287 ± 0.03.
Regarding ATATATGA, the “PBM 8-mer E-score” value worked out at 0.293 ± 0.049.
Take GTATATAC: the “PBM 8-mer E-score” value came out at 0.0149 ± 0.075.
For the sequence GTACGCAA, the “PBM 8-mer E-score” value amounted to -0.0841 ± 0.033.
The value for CAAATGGG was 0.236 ± 0.052; that for CACTCAGG was 0.00926 ± 0.0019; that for AGGTATCG was -0.0734 ± 0.073.
Take ATTCATTC: the “PBM 8-mer E-score” value was 0.305 ± 0.013.
In the case of CGGACAAA, the “PBM 8-mer E-score” value is -0.0707 ± 0.0079.
Take GCGGCAGA: the “PBM 8-mer E-score” value is -0.228 ± 0.049.
For the sequence AGTTCCCC, the “PBM 8-mer E-score” value was determined as -0.0334 ± 0.025.
